KDM5B inhibitor – Primary screen for KDM5B Histone Demethylases FDH-coupled qHTS; Lysine-specific demethylase 5B (Homo sapiens), Q9UGL1; KDM5B demethylase, FDH-coupled NADH fluorescence (FDH is formaldehyde dehydrogenase); Potency, µM (doses to about 57.7 µM), usual class: inhibitors; 220,000 tested, 2.6% active; active = well fitted inhibition curve with a large enough effect; inconclusive = small, poorly fitted or top-dose-only effect; inactive = no such curve, though single readings can be large or run the other way; note: potency is the fitted concentration of half-maximal effect; 0% is about no effect; nearly all actives have a fitted effect of over 70% in size
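Compound dilutions met 200 nM (final) KDM5BΔAP for 10 min at room temperature before substrate addition. The substrate mix held 12.5 µM H3K4me3 with cofactors 25 µM α-ketoglutarate and 50 µM Fe²⁺. NADH signal gain over 30 min defined activity.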
IP6K1 inhibitor – Primary qHTS assay for small molecule inhibitors of Inositol hexaphosphate kinase 1 (IP6K1); IP6K1 kinase, ADP-Glo luminescence, 2 h; hits give low values; AID 1645851, 2021; Inositol hexakisphosphate kinase 1 (Homo sapiens), Q92551; activity change, % (series mostly up to about 58 µM); 140,000 tested, 0.81% active; in the data active = activity change below about -25%; note: % is set by controls: 0 for no effect and ±100 for the full control effect
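ADP-Glo luminescence measures ADP made by human IP6K1 during a 2 h RT reaction with ATP/IP6 (mix at 1.3 mM/130 uM); top library doses 57.5 and 19.1 uM final.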
The depositor's hits bear a star; i = inactive; ? = inconclusive; · = no result given; ! = repeats disagree. An excerpt weighted towards active compounds, which were near 2.7% of everything screened.

SMILES	KDM5B inhibitor	IP6K1 inhibitor
N#Cc1sc(-c2cccc(Cl)c2)cc1N	i	·
CCOC(=O)C1CCN(C(=O)c2cc(-c3ccc(OC)cc3)nc3c2cnn3C)CC1	·	22
O=C(Nc1noc2ccccc12)c1cccc(F)c1	?	1
CN(CCO)C(=O)c1nc(-c2cccc3[nH]ccc23)no1	i	·
Cc1ccc(C(=O)N2CCN(c3nc4ncccc4o3)CC2)cc1	?	15
COc1ccc(/C=C(\C#N)C(=O)C(C)(C)C)cc1OCc1cccc(C(F)(F)F)c1	i	·
CC(C)Cn1c(=O)c(C(=O)NCC2CC2)nc2cccnc21	·	7
Cc1cc(C)c(CNC(=O)c2cc(-c3ccccc3)cc3c2OCCN3C(C)C)c(=O)[nH]1	35µM*	-15
Cc1nc(SCC(=O)Nc2sc3c(c2C#N)CCCCC3)c2ccccc2n1	i	·
CC(C)c1noc(-c2cccn3c(CNC(=O)c4cccc(Cl)c4)nnc23)n1	22µM*	1
COc1ccc(CNC(=O)c2sccc2-c2ccccc2)cc1OC	i	·
CCN(Cc1ccncc1)C(=O)CCC1CCN(S(=O)(=O)c2ccccc2)CC1	i	20
Cc1cc2c(-c3cccc(CO)c3)nc(-c3c(C)noc3C)cc2[nH]1	i	-24
COc1ccccc1N1CCCc2ncc(C(=O)Nc3cccnc3)cc21	i	1
O=C(Nc1ccc(F)c(Cl)c1)c1cc2n(n1)CC(c1ccc(Cl)cc1)OC2 (configuration not stated)	25µM*	11
CCN(C(=O)CSc1nc2ccccc2nc1Cc1ccc(F)cc1)c1cccc(C)c1	i	-4
Cc1noc2c(-c3cccnc3NCCN(C)C)cc(-c3ccccc3)nc12	?	-9
O=C(CCCOc1ccccc1)OCC(=O)c1ccc(F)c(F)c1	i	·
O=C(CCc1ccnc(N2CCOCC2)c1)NCc1cnccn1	?	-8
CC(C)(C)C(=O)N1CCCN(c2nc3ncccc3o2)CC1	35µM*	-10
CC(OC(=O)c1nn(-c2ccccc2)c(=O)c2ccccc12)C(=O)N1CCCCCC1 (configuration not stated)	i	·
O=c1c2nc(-c3ccc(Cl)cc3)ccc2ncn1Cc1ccccn1	35µM*	6
CC1(CNc2ccccc2)COc2ccc(C(=O)NCc3cccs3)cc2N1 (configuration not stated)	?	-3
CCC[C@@H]1CN(C(=O)c2ccc(-c3ccc(C)o3)cc2)C[C@H]1NC(C)=O	28µM*	20
O=C(c1ccoc1)N1CCCn2cc(-c3ccccc3)nc21	i	-4
SMILES	KDM5B inhibitor	IP6K1 inhibitor
CC(C)NC(=O)c1nc(-c2ccc(Cl)cc2)c2ccccn12	89µM*	-20
CN1CCC2(C1)CN(Cc1ccccc1)c1ccc(C(=O)Nc3ccn(C)n3)cc12 (configuration not stated)	?	7
O=C(NCCc1ccccc1)[C@@H]1CCCN1c1nccc(Nc2ccccc2Cl)n1	·	-1
N#Cc1cc2c(=O)n(CCc3n[nH]c4c3CCCC4)ccc2[nH]c1=O	32µM*	28
CN(C)C(=O)c1cc(C(C)(C)C)c2cccn2n1	i	-9
O=c1[nH]c(-c2ccc(F)cc2)nc2c1CCN(S(=O)(=O)c1cccs1)C2	32µM*	21
O=C1N[C@H](CC(=O)N2CCN(c3ccc(C(F)(F)F)cn3)CC2)C(=O)Nc2ccccc21	22µM*	6
Cc1nc(-c2cc3ccc(OCC(=O)NC(CO)C(C)C)cc3oc2=O)cs1 (configuration not stated)	i	·
O=C1COc2ccccc2CCNC(=O)[C@H](Cc2ccc(OCCOCc3ccccc3)cc2)N1	·	7
COc1ccccc1-c1nc(C(=O)N(C)C)n2ccccc12	112µM*	-15
CCN(Cc1ccccc1)C(=O)CCC1CCN(S(=O)(=O)c2ccccc2)CC1	25µM*	15
COCCNC(=O)c1ccc2c(c1)N(C)C(CC(=O)NCc1ccon1)CO2 (configuration not stated)	28µM*	4
N#Cc1ccccc1COC(=O)c1ccc(C(=O)c2ccccc2)cc1	i	·
OCc1ccc(CN2CCC[C@H]2c2nc(-c3ccc(N4CCOCC4)nc3)no2)o1	?	2
CCCCCCCCCCCCCCCCCC(=O)O	·	-7
COc1ccc(Cl)cc1NC(=O)COC(=O)CCS(=O)(=O)c1ccc(NC(C)=O)cc1	i	·
Cc1ccc(Nc2ccnc(N3CCCC(C(=O)NCC(F)(F)F)C3)n2)cc1 (configuration not stated)	·	-4
O=C(NC1CC(c2nnc(CO)n2C2CC2)C1)c1ccc(F)cc1Cl (configuration not stated)	i	14
Cc1ccsc1C(=O)N1CCCn2cc(-c3cccc(C#N)c3)nc21	14µM*	0
Cc1ccc(NC(=O)C2CCN(C(=O)c3sc4nc[nH]c(=O)c4c3C)CC2)cc1C	i	·
CC(C)NC(=O)c1nc(-c2ccc([S+](C)(=O)[O-])cc2)c2ccccn12	i	0
Cc1noc(-c2ccc3c(c2)OCO3)c1C(=O)NCCCCc1ccccc1	28µM*	-4
CCc1ccc(N2CC(c3noc(-c4ccc5ncccc5c4)n3)CC2=O)cc1 (configuration not stated)	32µM*	13
COCCCNC(=O)c1cn2cc(-c3ccc(C)cc3)sc2n1	·	2
Fc1ccc(NN=C2c3ccccc3-c3ccccc32)cc1	i	·
SMILES	KDM5B inhibitor	IP6K1 inhibitor
O=C1CSc2ccc(S(=O)(=O)NC3CCCCC3)cc2N1	i	·
Cc1cc(C)cc(C(=O)N2CCC(Cc3nc(-c4cnccn4)no3)CC2)c1	i	4
O=C(CN1CCOC1=O)N1CCCC(c2ccccc2)(c2ccccc2)C1	i	17
CC(C)C(=O)NCCSCc1ccsc1	i	·
CNc1nc2c(s1)C(c1ccccc1F)CC(=O)N2 (configuration not stated)	35µM*	-11
CC(NC(=O)c1ccccc1F)C(=O)N1CCN(c2ccccn2)CC1 (configuration not stated)	?	22
Cc1cc(C)c2oc(C(=O)N(Cc3ccccc3)Cc3ccco3)cc(=O)c2c1	i	·
Cc1noc2c(N3CCOCC3)cc(-c3cccnc3)nc12	i	-2
COc1cccc(-c2ccnc3nc(CCc4ccccc4)nn23)c1	20µM*	6
Cn1ncc2c(C(=O)NCCc3ccc(Cl)cc3)cc(-c3ccc(Cl)cc3)nc21	?	2
O=C(NCc1ccc(Cl)cc1)C1CC(=O)N(c2n[nH]c3cccc(F)c23)C1 (configuration not stated)	20µM*	-14
CN(CC1CC1)C(=O)c1cc(-c2ccccc2Cl)nc2ccccc12	i	·
Cc1noc(C)c1-c1cc2c(cc(C)n2CCN(C)C)c(-c2ccccc2)n1	32µM*	-3
CCN(C(=O)c1cccc(F)c1F)[C@@H]1CCN(c2ncccc2C#N)C[C@H]1O	28µM*	13
CCOc1ccccc1CN1CCC2(CCN(C(=O)Cc3ccc(F)cc3)CC2)Oc2ccccc21	?	5
